Screens from PubChem BioAssay.
Hedgehog inh = Sonic Hedgehog pathway inhibition | AID 2313 | Shh-LIGHT2 Gli-luciferase reporter, 30 h | inhibition, % (concentration not given with the values) | 22,000 tested, 2.1% active;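 active means mean inhibition across valid replicates above about 65%, limit read from the data; inconclusive means mean under the limit, yet half or more replicates past it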;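 further: pathway switched on by Shh-conditioned medium diluted 1 in 25 in low serum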
MITF inhib = blocks MITF activity; TRPM1 promoter luciferase, luminescence, 24 h; inhibition, % (concentration not given with the values); 37,000 tested, 0.28% active; in the data active means inhibition above about 85%; inconclusive means no clear call, values can overlap the other calls; inactive means below about 68%;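 further: human melanocyte line stably carrying TRPM1 promoter luciferase reporter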
PD-1 reverse act = reversal of PD-1 mediated T-cell inhibition | primary human CD4 T cells, PD-L1 beads, CellTiter-Glo 96 h | activation, % (concentration not given with the values) | 29,000 tested, under 10 active | AID 2316; call rule not given here
YB-1 expr inh = YB-1 expression inhibition; U2OS, qRT-PCR YB-1 vs CDIP delta delta Cp, 16 h; hits give high values; zero = DMSO, each unit about twofold; delta delta Cp (YB-1 minus CDIP) (concentration not given with the values); 30,000 tested, 0.37% active;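 active means delta delta Cp rounded down to an integer at or above 3, about 3 SD of DMSO wells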;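 further: higher means less YB-1 transcript or more CDIP transcript relative to DMSO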
NOMO-1 viab = STK33 inhibitor candidate reducing NOMO-1 cell viability. 37,000 tested, 7.5% active. inhibition, % (no concentration beside the values). NOMO-1 AML viability, CellTiter-Glo luminescence, 72 h; in the data active means inhibition above about 80%; inconclusive means no clear call, values can overlap the other calls
Each line names hits and unclear results; the compound was inactive in the other large screens; ! = a repeat was not active. Hits are enriched below; roughly 7.4% of the tested compounds scored in any of these assays.

CSc1nc(N)n(-c2cc(Cl)cc(Cl)c2)n1	none
C=C1C(=O)O[C@H]2[C@H]1C[C@H](OC(=O)/C(C)=C\C)/C(C)=C\CC[C@@]1(C)O[C@@H]21	NOMO-1 viab 121
COc1ccc2c(=O)cc(-c3ccccc3)oc2c1	none
COc1ccc(S(=O)(=O)Nc2cccc3c2O[C@H](CN(C)Cc2ccc(Cl)c(Cl)c2)[C@H](C)CN([C@@H](C)CO)C3=O)cc1	none
C/C=C(/C)C(=O)O[C@@H]1c2cc(OC)c(OC)cc2-c2c(ccc(OC)c2OC)C[C@H]2C(=O)OC[C@H]12	NOMO-1 viab 117
O=C(CCc1nc(-c2ccccc2Cl)no1)Nc1cccc([N+](=O)[O-])c1	none (no result: Hedgehog inh, YB-1 expr inh)
COc1ccc(NC(=O)Nc2ccc3c(c2)C(=O)N([C@H](C)CO)C[C@@H](C)[C@H](CN(C)Cc2ccc(-c4ccccc4)cc2)O3)cc1	NOMO-1 viab 119.2
C=C1CCC(O)/C(C)=C\CC(C(C)C)C(OC2OC(COC(C)=O)C(O)C(O)C2O)C1 (configuration not stated)	none
N#Cc1c(SC2CCCC2)nsc1SC1CCCC1	none
CS(=O)(=O)N(CC(=O)Nc1ccc(Cl)cc1)c1cccc([N+](=O)[O-])c1	none (no result: Hedgehog inh, YB-1 expr inh)
C=C1C(=O)O[C@H]2[C@H]1[C@@H](OC(=O)C(C)(O)CCl)C(OC(C)=O)/C(C(=O)OC)=C\CC[C@@]1(C)O[C@H]21 (some centres not stated)	NOMO-1 viab 109
C[C@@H]1C[C@H]2OCC3=CCC[C@H]([C@]1(CC(O)c1ccoc1)C(=O)O)[C@]32CO (some centres not stated)	NOMO-1 viab 120
C[C@H]1CN([C@@H](C)CO)C(=O)c2cccc(NC(=O)Nc3ccc(C(F)(F)F)cc3)c2O[C@@H]1CN(C)C(=O)Nc1ccc2c(c1)OCO2	NOMO-1 viab 96 (no result: PD-1 reverse act)
CC(C)(C)c1ccc(C(=O)C(C#N)=C2SCCCS2)cc1	NOMO-1 viab 109 (no result: Hedgehog inh)
COc1ccc(CN(C)C[C@H]2Oc3ccc(NC(=O)Nc4ccccc4)cc3C(=O)N([C@@H](C)CO)C[C@H]2C)cc1	none
O/N=C1/C2CN3CCN(C2)CC1(Cc1ccccc1)C3	none
COc1ccc(-n2ncc(NC(=O)Nc3ccc4c(c3)OCCCO4)c2C)cc1	Hedgehog inh inconclusive
COc1ccc(CCN2C(=O)CSC2=NC2CC2)cc1OC	none (no result: Hedgehog inh)
Cc1cc(-c2ccc3ccccc3n2)nc2ccc3ccccc3c12	none
Cc1ccc(C)c(C(Nc2ccccn2)c2ccc3ccc(C)nc3c2O)c1 (configuration not stated)	NOMO-1 viab 106.9 (no result: Hedgehog inh, YB-1 expr inh)
COc1ccc(CN(C)C[C@@H]2Oc3ccc(NC(=O)Nc4ccccc4)cc3C(=O)N([C@H](C)CO)C[C@H]2C)cc1	none (no result: PD-1 reverse act)
COc1ccc(NC(=O)Nc2ccc3c(c2)C(=O)N([C@H](C)CO)C[C@H](C)[C@H](CN(C)Cc2ccc4c(c2)OCO4)OCCCC[C@@H](C)O3)cc1	Hedgehog inh 72
C[C@@H]1CCCCO[C@H](CN(C)Cc2ccc(C(=O)Nc3ccccc3N)cc2)[C@@H](C)CN([C@H](C)CO)C(=O)c2cc(NS(=O)(=O)c3ccc(F)cc3)ccc2O1	NOMO-1 viab 128 (no result: Hedgehog inh)
CC(C)NC(=O)Nc1ccc2c(c1)C(=O)N([C@H](C)CO)C[C@H](C)[C@H](CN(C)Cc1ccc(C(=O)Nc3ccccc3N)cc1)OCCCC[C@@H](C)O2	none (no result: Hedgehog inh)
O=C(NC(=S)NC12CC3CC(CC(C3)C1)C2)c1ccccc1	none
Cc1nc(-c2cc(C#N)c(SCCNS(=O)(=O)c3ccc(C(C)(C)C)cc3)nc2C)cs1	Hedgehog inh 90
Cc1coc(C)c1C(=O)CC1(O)C(=O)N(CCc2ccccc2)c2ccccc21 (configuration not stated)	none (no result: Hedgehog inh, YB-1 expr inh)
C[C@H](CO)N1C[C@H](C)[C@H](CN(C)C(=O)Nc2ccc(C(F)(F)F)cc2)Oc2ccc(NC(=O)Nc3ccc(C(F)(F)F)cc3)cc2CC1=O	NOMO-1 viab 114.2 (no result: PD-1 reverse act)
CCn1c(SCC(N)=O)nnc1-c1ccncc1	none (no result: Hedgehog inh, YB-1 expr inh)
C[C@H](CO)N1C[C@H](C)[C@H](CN(C)C(=O)Nc2ccc(F)cc2)Oc2ccc(NC(=O)Nc3ccc(C(F)(F)F)cc3)cc2CC1=O	none (no result: PD-1 reverse act)
CC(C)NC(=O)Nc1ccc2c(c1)CC(=O)N([C@@H](C)CO)C[C@H](C)[C@H](CN(C)S(=O)(=O)c1cn(C)cn1)O2	none (no result: Hedgehog inh)
C[C@H](CO)N1C[C@H](C)[C@H](CN(C)S(=O)(=O)c2cn(C)cn2)Oc2ccc(NC(=O)NC3CCCCC3)cc2CC1=O	Hedgehog inh 77
O=C1CSC(=S)N1CCc1ccc(Cl)cc1	NOMO-1 viab 113
C[C@H]1CN([C@@H](C)CO)C(=O)Cc2cc(NC(=O)Nc3ccc(C(F)(F)F)cc3)ccc2O[C@H]1CN(C)S(=O)(=O)c1cn(C)cn1	NOMO-1 viab 125
O=C1C(=O)N(CCCn2ccnc2)C(c2ccccc2)C1C(=O)c1cccs1 (configuration not stated)	none (no result: Hedgehog inh, YB-1 expr inh)
C=C1C(=O)O[C@H]2[C@H]1[C@@H](OC(=O)/C(C)=C/C)C(OC(C)=O)/C(C(=O)OC)=C\CC[C@@]1(C)O[C@H]21 (some centres not stated)	NOMO-1 viab 119
CC1=CC(C)C2COC(c3ccccc3OCc3ccccc3)C1C2C (configuration not stated)	none
C[C@@H]1CN([C@H](C)CO)C(=O)c2cccc(N(C)C)c2O[C@H]1CN(C)Cc1ccc(Cl)c(Cl)c1	NOMO-1 viab 88 (no result: PD-1 reverse act)
C[C@H](CO)N1C[C@H](C)[C@H](CN(C)Cc2ccccc2)Oc2ccc(NS(=O)(=O)c3ccc(Cl)cc3)cc2C1=O	YB-1 expr inh 6.1 (no result: Hedgehog inh)
CCOc1ccc(NC(=O)c2c(NC(=O)c3ccco3)sc3c2CCCCC3)cc1	NOMO-1 viab 110 (no result: Hedgehog inh, PD-1 reverse act, YB-1 expr inh)
Cc1cc(OCc2nc3ccccc3s2)ccc1NC(=O)Nc1cccc(Cl)c1	NOMO-1 viab 107 (no result: Hedgehog inh, PD-1 reverse act, YB-1 expr inh)
COc1ccc(S(=O)(=O)Nc2cccc3c2O[C@@H](CN(C)Cc2ccc(Cl)c(Cl)c2)[C@@H](C)CN([C@H](C)CO)C3=O)cc1	Hedgehog inh 115, NOMO-1 viab 115
Cc1ccnc(NC(c2ccccn2)c2ccc3ccc(C)nc3c2O)c1 (configuration not stated)	NOMO-1 viab 116.2 (no result: Hedgehog inh, YB-1 expr inh)
Cc1sc2ncnc(SCC(=O)NCC3CCCO3)c2c1-c1ccc(Cl)cc1 (configuration not stated)	none (no result: Hedgehog inh, YB-1 expr inh)
CC(C(=O)Nc1cccnc1)N(c1ccc(Cl)cc1)S(C)(=O)=O (configuration not stated)	none (no result: Hedgehog inh, YB-1 expr inh)
